# According to ChEMBL document CHEMBL4513216, “Probing the Open Global Health Chemical Diversity Library for Multistage-Active Starting Points for Next-Generation Antimalarials” (ACS Infect Dis, 2020):
# The whole screen tested about 69,000 compounds, of which about 8,600 (12%) showed an effect of 50% or more. The entries come from a sample that favours strong results as a whole.
# System: Plasmodium berghei
# Test: Screen against P. berghei liver stage (PbLuc), transformed with Luciferase, at 10uM
# Assay type: functional, HepG2
# Conditions: tested at 10 uM
row,Compound,INHIBITION [%]
1,Cc1ccsc1CNC(=O)NC1CCCc2c1cnn2CCO (stereo not given),13.4
2,Cc1noc(C)c1CNc1cccc(C(=O)N2CCCC(O)C2)c1 (stereo not given),20.6
3,CC(C)N1CCCn2nc(C(=O)NCCc3ccccn3)cc2C1,57.2
4,CC(C)n1c2ccccc2c2c1cc(C(=O)O)n2C(=O)N(C)C,57.5
5,CC(C)C(NC(=O)c1cnc(N2CCOCC2)nc1)c1cccs1 (stereo not given),38.7
6,Cn1ccnc1CN1C(=O)CO[C@H]2CN(CCCc3ccccc3)C[C@H]21,27.5
7,O=C(NCc1nncn1C1CC1)c1cccnc1Oc1ccccc1,25.6
8,O=C(Nc1cccnc1)[C@H]1C[C@H]2CN(Cc3ccc(F)cc3)C[C@@H]1O2,63.7
9,COC[C@@]12CCO[C@@H]1CCN(C(=O)C1CC(F)(F)C1)C2,94.6
10,CCS(=O)(=O)NCCNC(C)(C)c1nc(C)cs1,-7.72
11,Cc1ccc(CN2CCC3(CC2)CC(c2cccnc2)C(=O)N3C)o1 (stereo not given),55.4
12,CCc1nc(CCn2cc(-c3nccn3C)nn2)no1,23
13,c1csc(-c2noc(CNC3CCc4ncnn4C3)n2)c1 (stereo not given),0.65
14,COCCn1ccc2c(NC(=O)c3n[nH]c4c3CCCC4)cccc21,14.8
15,COCc1ccccc1NC(=O)CCNC(=O)c1ccoc1,-77.9
16,CN1CCCN(C(=O)c2csc3nc(-c4ccc(Cl)cc4)cn23)CC1,43.6
17,COCC(=O)N1CCC(Nc2ccnc3ccc(Cl)cc23)CC1,-56.3
18,CSc1ncccc1C(=O)NCCC(O)c1ccco1 (stereo not given),53.2
19,CCn1cc(CN2CCCN(C(=O)c3ccc(C)nc3)CC2)cn1,-47.6
20,COc1ccc(CN2C[C@H]3CC[C@@H](C2)N(S(=O)(=O)C2CC2)C3)cc1,4.52
21,Cn1nnc2c1CCN(CC1CC1)C2COCc1ccccc1 (stereo not given),39.8
22,O=C(NCC1CCCO1)N1CCN(Cc2ccc3c(c2)CCO3)CC1 (stereo not given),-21.5

row,Compound,INHIBITION [%]
1,CN1CCCC1CCNC(=O)Nc1ccccc1 (stereo not given),27.3
2,CNC(=O)CN1CCOCC2(C1)CN(Cc1csnn1)CCO2 (stereo not given),67.5
3,O=C(NC1(c2nc(C3CC3)no2)CCCCC1)c1ccncc1,-3.19
4,CSc1cc2c(cc1NC(=O)NCC1CCOC1)OCCO2 (stereo not given),67.3
5,CCOc1ccccc1C(CC(=O)Nc1ccccn1)NC(C)=O (stereo not given),-10.45
6,Nc1nc(N2CCCCC2)ncc1C(=O)NCc1ccc(F)c(Cl)c1,26.4
7,CS(=O)(=O)c1ccc(CNC(=O)Nc2cn[nH]c2)cc1,-21.7
8,CC(=O)Nc1cc(CCC2CCN(C(=O)c3ccccn3)CC2)ccn1,10.35
9,COc1cccc(N2CCN(CCC(=O)NC3CCCCC3)CC2)c1,64.6
10,O=C(NC1CC1)C(c1ccccc1)N1CCN(Cc2ccc(Cl)s2)CC1 (stereo not given),-65
11,CC(C)C(=O)N1CCN(C(=O)N(C)C)CC2(CC(=O)N(C)C2)C1 (stereo not given),39.8
12,Cn1cc(C2CCCN2Cc2cscn2)cn1 (stereo not given),42
13,O=C(c1ccoc1)N1CCOCC2(CCN(C3CCOCC3)C2)C1 (stereo not given),34.4
14,Cc1ccsc1C(=O)NCc1cccnc1N(C)CCc1ccccn1,9.91
15,N#Cc1cccc(OCCN2CCn3c(nnc3C3CC3)C2)c1,-1.14
16,CCc1noc(C)c1C(=O)N1CCCC1Cn1cccn1 (stereo not given),45.7
17,N#Cc1ccc(CN2C(=O)c3ccccc3CS2(=O)=O)cc1,-9.35
18,CC(C)(C)c1cnc(CNCC2CCCN2c2cccnn2)o1 (stereo not given),34.1
19,CCN1CCN(C)C2(CCN(Cc3ccc(C)o3)CC2)C1=O,-93.5
20,CC1CCc2nc(NC(=O)CN(C)C(=O)c3ccco3)sc2C1 (stereo not given),31.4
21,CNS(=O)(=O)c1cccc(CNc2nccc(C(F)(F)F)n2)c1,71.3
22,CCN(Cc1noc(C2CC2)n1)C(=O)c1onc2ccccc12,48.1

row,Compound,INHIBITION [%]
1,CS(=O)(=O)N1CCC2(CC1)CC(Oc1ccccn1)CO2 (stereo not given),10.7
2,Cc1ncsc1CN1C[C@H](OCC(C)C)[C@H]2OCCC[C@H]21,-37.9
3,CSCCCN1CCC(c2nnc(Cn3ccnc3)n2C2CC2)CC1,-79.3
4,CCn1cnnc1C1CCN(C(=O)CCCOc2ccccc2)CC1,60.9
5,CC(C)n1nc(O)c2c1NC(=O)CSC2c1cnn(C)c1 (stereo not given),9.36
6,COc1cccc(CN2CC[C@H]3[C@@H](C2)[C@H](c2ccsc2)CN3C(C)=O)c1,61.9
7,Cc1cc(C(=O)N2CC[C@@H](N(C)C)[C@@H]2Cc2ccccc2)no1,-2.35
8,CCCS(=O)(=O)N1C[C@@H]2C[C@H](C(=O)N3CCCC3)[C@H](C1)O2,35.8
9,COCCOC(=O)N1C[C@@H]2CC[C@H]1CN(C1Cc3ccccc3C1)C2,-55
10,Cc1ccccc1CNC(=O)CN1CCCC(Cc2nccn2C)C1 (stereo not given),-50.8
11,NCc1ccc(Oc2cccc(Cl)c2Cl)cc1,13.2
12,O=C(NC1CC1)[C@@H]1C[C@@H]2CCN(Cc3ccccc3)C[C@@H]2O1,47.4
13,COc1c(CNC2CCc3cc(F)ccc32)c(C)nn1C (stereo not given),35.8
14,O=C1CCC2(CCCN(CCn3cc(Cl)cn3)C2)CN1C1CCCC1 (stereo not given),31.5
15,Cn1cc(Br)c(=O)c(NS(=O)(=O)c2ccccc2F)c1,-1.38
16,O=C1CCC2(CCN(Cc3ncccn3)CC2)CN1CCCO,-33.5
17,Cc1cc(C(=O)N2CC[C@H](N3CCN(C)CC3)[C@H](CCCO)C2)n(C)n1,-27.5
18,Cc1noc(C2CCCN(C(=O)c3scnc3Cl)C2)n1 (stereo not given),74.2
19,COc1ccc(C2=CCN(C(=O)C3CCC3)CC2)cc1,-6.44
20,CNC(=O)c1ccnc(CC2COc3c(cccc3OC)C2)c1 (stereo not given),-9.54
21,CCn1ncc(S(=O)(=O)N[C@@H]2CC[C@@H](n3ccnc3)[C@@H]2O)c1C,4.65
22,CCCN1CCC(c2nc3ccc(NCc4cccnc4)cn3n2)CC1,52.1

row,Compound,INHIBITION [%]
1,CCOc1ccc2[nH]c(=O)c(CN3CCC(N4CCCC4)CC3)cc2c1,-1.54
2,CC(C)NC(=O)c1nnc2ccc(N3CCOCC3)cc2n1,-3.11
3,CC(C)CC(C)NCc1cccnc1N1CCN(c2ccccn2)CC1 (stereo not given),9.56
4,COCCN1C[C@H]2CC[C@@]3(N=C(C)N(CC4CC4)C3=O)[C@H]2C1,-26.5
5,COc1ccc(-n2cnnc2SCC(=O)N(C)C(C)C)cn1,59.4
6,COc1ccc(CCCN2C(=O)O[C@@H]3CN(C4CCOCC4)C[C@@H]32)cc1,34.9
7,CCOCC1CN(C(=O)c2ccco2)Cc2cnn(CC)c21 (stereo not given),78.8
8,Cc1cccc(C(=O)N(C)C2CCN(c3ccccn3)CC2)c1C,37.3
9,O=C1CCC2(CCN(Cc3nccs3)CC2)CN1CCCO,-47.8
10,CN(Cc1cccc(-n2cccn2)c1)Cc1c[nH]cn1,35.05
11,Cc1nccc(N(C)Cc2ncc(-c3ccccc3C(=O)O)s2)n1,1.635
12,CS(=O)(=O)c1nccn1Cc1ccc(C(N)=O)cc1,19.2
13,Cc1ccccc1C1CCN(C(=O)CCNC(=O)C(C)(C)C)C1 (stereo not given),-66.4
14,CCn1ncc2c1C(COC)N(C(=O)c1ccsc1)CC2 (stereo not given),43.9
15,Cc1nc(C2CCNC2)nc2c1CCC(=O)N2CC(C)C (stereo not given),25.65
16,CCN(Cc1ccc2c(c1)OCO2)S(=O)(=O)N(C)C(C)C,-4.16
17,CN(CCCc1ccc(C(F)(F)F)cc1)Cc1nccn1C,66.8
18,Brc1ccc(-c2nnc(CN(Cc3cccs3)CC3CCCO3)o2)s1 (stereo not given),90.2
19,CN(C)c1nccnc1C1CCCN(c2cnccn2)C1 (stereo not given),7.75
20,COc1ccccc1CNC(=O)C[S+]([O-])Cc1cc(C)on1 (stereo not given),-9.19
21,CCO[C@H]1C[C@@H](O)C12CCN(C(=O)CN1CCCCCC1=O)CC2,24.3
22,CC(C)CN1C[C@@H](C(=O)O)C[C@@H](C(=O)NCc2ccncc2)C1,2.79

row,Compound,INHIBITION [%]
1,COc1ccc(CC(=O)Nc2ccc3ncn(C(C)C)c(=O)c3c2)cc1,21.2
2,O=C(NCCNc1cc(N2CCCC2)cnn1)Nc1ccccc1F,53.8
3,Cc1ccc(NC2CCN(C(=O)c3nccc4ccccc34)CC2)nn1,-45.9
4,O=C(NCCn1ccc(-c2ccccn2)n1)C1CCC1,14.3
5,CNC(=O)[C@@H]1[C@@H](c2ccccc2)CN2CCN(Cc3cccs3)C[C@H]12,41.1
6,COC(=O)N1CCC2(CC1)CC(c1ccccc1)CN(C)C2 (stereo not given),39.4
7,Cc1nc2c(N3CCN(CCO)CC3)nc(N)nc2n1C,13.1
8,CN(Cc1nnc(C2CCC2)o1)C(C(N)=O)c1cccc(F)c1 (stereo not given),12.7
9,CC(C)Cc1cc(C(=O)NC(C)C)[nH]n1,50.8
10,N#Cc1ccc(CNC2CCN(CCc3ccncc3)CC2)cc1,51.1
11,CC(C)C(=O)N1CCCC(Cc2cccnc2)C1 (stereo not given),16.2
12,CCCC(=O)N1C[C@@H]2CCN(c3cnccn3)C[C@@H]2C1,-30.7
13,O=C(CN1CCOCC1)N1CCC(c2cc(N3CCCC3)ncn2)CC1,-85.6
14,CCN(CC(=O)NC)S(=O)(=O)c1cnc2c(c1)c(C)nn2C,12.7
15,Cc1ncncc1C(=O)NCCn1nc2ccccn2c1=O,12.915
16,CC(=O)N1CC[C@@H]2O[C@@H](COCC(=O)N3CCCC3)CC[C@@H]21,52
17,Cc1nccc(C2(C)CCCNC2)n1 (stereo not given),40.4
18,O=C1CCCc2[nH]c(=O)c(C(=O)N(Cc3ccsc3)C3CC3)cc21,26.43
19,O=C(Cc1ccccn1)N1CCCC(c2nccn2CC2CCC2)C1 (stereo not given),10.7
20,CCNC(=O)N(C)CCCc1n[nH]c(N)c1C#N,40.9
21,CCc1noc(C(C)N2CCN(Cc3noc(C4CC4)n3)CC2)n1 (stereo not given),65.7
22,Cc1ccccc1-c1noc(CN2CCc3cncnc3C2)n1,8.195
